The test addresses Glucocorticoid receptor (Homo sapiens) (UniProt P04150). The test is described as follows: qHTS assay for small molecule agonists of glucocorticoid receptor signaling (AID 588532).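 Note: 100% = dexamethasone at 0.1 µM and 0% = DMSO only wells.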 To be noted: HeLa MMTV-bla, beta-lactamase ratio, agonist, 18 h; hits give high values; percent of dexamethasone control, DMSO zero. The method, boiled down: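 Stimulation of a glucocorticoid response element-driven beta-lactamase gene was measured in HeLa cells. Responses were scaled between DMSO basal and 0.1 uM dexamethasone, then fitted for half-maximal stimulation.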
Background: qHTS replaces the single test concentration by a dilution series.

SMILES strings stand for the structures. Results filed as inconclusive are left out. Unmarked numbers belong to inactive results. Calls come from the whole dose curve; as a rule, active = well fitted curve in the direction sought with a large enough effect in the signal ratio, with a control signal flat; inconclusive = small, poorly fitted or top-dose-only effect, or a change in a side signal; inactive = no such curve, though single readings can be large or run the other way; the % refers to the signal ratio.

The source of these data is PubChem BioAssay (NCATS).

Sequence of Glucocorticoid receptor (Homo sapiens) (P04150 whole entry, looked up): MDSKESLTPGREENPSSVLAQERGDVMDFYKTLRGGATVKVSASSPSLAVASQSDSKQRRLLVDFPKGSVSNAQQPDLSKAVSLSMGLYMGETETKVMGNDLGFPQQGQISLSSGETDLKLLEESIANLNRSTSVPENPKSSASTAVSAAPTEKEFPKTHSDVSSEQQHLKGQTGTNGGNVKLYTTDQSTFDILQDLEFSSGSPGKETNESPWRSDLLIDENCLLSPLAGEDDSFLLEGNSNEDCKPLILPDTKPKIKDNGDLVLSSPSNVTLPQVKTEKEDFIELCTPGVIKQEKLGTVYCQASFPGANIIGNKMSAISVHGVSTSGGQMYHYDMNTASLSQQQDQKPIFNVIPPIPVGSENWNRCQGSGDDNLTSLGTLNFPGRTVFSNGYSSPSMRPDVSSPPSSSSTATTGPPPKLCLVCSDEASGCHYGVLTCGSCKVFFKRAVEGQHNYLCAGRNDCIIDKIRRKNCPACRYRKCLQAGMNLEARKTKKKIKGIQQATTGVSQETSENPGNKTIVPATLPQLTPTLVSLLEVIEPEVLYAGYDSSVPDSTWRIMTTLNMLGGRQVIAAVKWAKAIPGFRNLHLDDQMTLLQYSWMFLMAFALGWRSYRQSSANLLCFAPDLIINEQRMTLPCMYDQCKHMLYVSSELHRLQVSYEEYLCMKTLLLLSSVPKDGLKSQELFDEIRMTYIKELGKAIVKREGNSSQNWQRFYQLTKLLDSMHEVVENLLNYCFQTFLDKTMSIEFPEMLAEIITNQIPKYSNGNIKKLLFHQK

Turning to `C[C@]1(O)CC[C@H]2[C@@H]3CCC4=CC(=O)CC[C@]4(C)[C@@]3(F)[C@@H](O)C[C@@]21C`, the activation is 0.36%.
Under `Nc1ccccc1` stands -2.91%.
